From PubChem BioAssay (NCI)
About 83,000 compounds went through this panel and 20% of them were active in at least one assay; those are over-represented in the sample as a whole.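 Activity criterion: percent growth below 10, measured after cells in 96-well plates were exposed to a single compound concentration for 48 hours.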 A number with no mark means an inactive call. Active and inactive are the calls of the source.

The molecules below were run on NCI-H226 lung (assay: NCI-60 one-dose screen, 48 h (100 = growth as untreated, 0 = no growth, -100 = all killed)). Conditions: 10 µM unless noted.
Experimental: Growth inhibition of the NCI-H226 human Non-Small Cell Lung tumor cell line is measured as a screen for anti-cancer activity. Cells are grown in 96 well plates and exposed to the test compound for 48 hours. Compounds are tested at a single concentration, which is 10^-5 M for most compounds. The reported endpoint is percent growth (GI% or GIPRCNT), where numbers from 0 - 100% represent growth inhibition, and numbers from -100% - 0 represent cell death. For example, a value of 40 represents 60% growth inhibition. A value of 0 means no net growth occurred over the course of the experiment. A value of -40 indicates 40% of cells at the beginning of the experiment died by the end of the experiment. A value of -100 means all cells are dead at the end of the experiment.
NCI-60 Human Tumor Cell Lines Screen was performed using the standard one-dose NCI protocol, which is described in more detail at https://dtp.cancer.gov/discovery_development/nci-60/default.htm.
Compounds with GIPRCNT values below 10 were considered active. Activity score was based on GIPRCNT using the following formula: […]
Score is 0 for GIPRCNT values of 100 or above, 50 for GIPRCNT values of 0, and 100 for GIPRCNT values of -100.
In the case of `CC/C=C\C[C@H](O)C/C=C1/C(=O)C=C[C@@H]1C/C=C\CCCC(=O)OC(C)C`, the growth is reported as -39% (active). For `COc1cc(C(=O)/C=C/c2c(C)n([O-])c3ccc(C)cc3[n+]2=O)cc(OC)c1OC`, the growth was 72.7%. For `COc1ccc2nc3cc(Cl)ccc3c(NCCNCC(O)CO)c2c1` (stereo not given), the growth was 43.1%. For `C=C1CCC2C3(C)COC(c4ccccc4Br)OC3CCC2(C)C1C/C=C1/C(=O)OCC1OC(C)=O` (stereo not given), the growth was -58.3% (active). `Cc1ccc(Nc2c(C(N)=O)cnc3ccc(-c4csc(N)n4)cc23)cc1` showed a growth of 88.3%. `C[C@@H]1CC[C@@H]2[C@@H]1[C@H](OC(=O)/C=C/c1ccccc1)[C@]1(c3ccccc3)C[C@@H](OC(=O)CO)[C@@]2(C)O1` was tested, and the growth was 88.8%. With `Nc1c(C(=O)Nc2ccccc2Cl)sc2nc3c(cc12)CCCCCC3` the growth was 31%. In the case of `C=CC[N+]1(CC)CCN=C1CCCCCCCCCCCCCCCCC` (stereo not given), the growth is reported as -50% (active). For `CCN(CC)CC(C)Nc1ccc([N+](=O)[O-])c2sc3ccccc3c(=O)c12` (stereo not given), the growth was 24%. Molecule `O=S(=O)(Nc1ccc(Cl)cc1Cl)c1ccc(-c2cnc(C3CC3)o2)cc1` has a growth of 59%. With `C=C1C(=O)O[C@H]2[C@H]1CC/C(Cn1cc(Cc3c[nH]c4ccccc34)nn1)=C\CC[C@@]1(C)O[C@@H]21` the growth was 79.7%. Work on `COc1cccc(-n2cc(-c3nc(Nc4cc(C)[nH]n4)c4ccccc4n3)nn2)c1` yielded a growth of 49.9%. For `COc1cccc(-c2nc3sccn3c2-c2ccnc(NCCCNS(=O)(=O)c3ccccc3)c2)c1`, the growth was 32.6%. For `CN1CCN(Cc2ccc(NC(=O)c3cncc(C#Cc4c(N)ncc5ccc(C#N)cc45)c3)cc2C(F)(F)F)CC1`, the growth was 3.8% (active). For `Nc1cc2ccncc2c2ccccc12`, the growth was 44%. In the case of `S=c1[nH]nc(CSc2ncnc3c2c(-c2ccccc2)cn3-c2ccc(Cl)cc2)o1`, the growth is reported as 89.5%. For `O=c1ccc2cc3ccccc3cc2[nH]1`, the growth was 94%. Molecule `CCCCN(CCCC)CCC(C)(O)c1cc2ccccc2c2ccccc12` (stereo not given) has a growth of 107%. For `CCN(CC)CCCC(C)Nc1ccnc2c(OC)cccc12` (stereo not given), the growth was 111%. With `O=C1C(=O)N(CCCCn2cc(CO)nn2)c2ccccc21` the growth was 97.4%. `CC(C)(C)n1cc(-c2ccnc(NCCNS(=O)(=O)c3ccccc3)c2)c(-c2cccc(O)c2)n1` showed a growth of 60.4%. In the case of `O=C(O)c1ccccc1Nc1cccc(S(F)(F)(F)(F)F)c1`, the growth is reported as 88.9%. With `COC1/C=C\OC2(C)Oc3c(C)c(O)c4c(O)c(c(CN(C)CCO)c(O)c4c3C2=O)NC(=O)/C(C)=C\C=C/C(C)C(O)C(C)C(O)C(C)C(OC(C)=O)C1C` (stereo not given) the growth was 104%. `Nc1nc(-c2ccc(F)cc2)cc(-c2cnn(-c3ccccc3)n2)n1` was tested, and the growth was 105%. Work on `COc1cc(C2CC(=O)c3c(C)nn(-c4nc5ccccc5[nH]4)c3C2)cc(OC)c1OC` (stereo not given) yielded a growth of 65.9%. For `CSc1nc(NCCO)c(C#N)c(-c2cccc(N)c2)n1`, the growth was 92.8%. Work on `COc1ccc(-c2cc(-c3cccnc3)nc3sc4c(=O)n(-c5ccc(C)cc5)nnc4c23)cc1OC` yielded a growth of 93%. With `O=C(CO[N+](=O)[O-])Nc1ccc(C(=O)/C=C/c2ccc3c(c2)OCO3)cc1` the growth was 107%. `Cc1cc(=O)oc2cc(Oc3nc(-c4ccc(Cl)cc4)cn4c(-c5ccc(Cl)cc5)cnc34)ccc12` was tested, and the growth was 93%. For `CCCCN(CCCC)Cc1c(C)[nH]c2cc(OC)ccc2c1=O`, the growth was 103%. `Cc1cc2cc3cc(C)c(N(C)C)cc3nc2cc1N(C)C` gave a growth of 54.8%. Molecule `O=C(O)c1c([N+](=O)[O-])cnc2ccccc12` has a growth of 91.8%. `CCC(=O)OCc1cccc(OC)c1` was tested, and the growth was 97.9%. With `Nc1ccc(N2CCOCC2)cc1` the growth was 102%. With `COc1ccc(-c2cc(/C=C3\C(=O)Nc4ccc(Cl)cc43)[nH]n2)cc1` the growth was 75.7%. Molecule `CCCCCCCCCCCCN1CCCC(C)C1` (stereo not given) has a growth of 85.3%. `CCN(CC)CCCCNc1ccc(NCCCCN(CC)CC)c2c1C(=O)c1ccccc1C2=O` gave a growth of 113%. Molecule `COc1cc(/C=N/N(C)C)ccc1O` has a growth of 91.5%. `Nc1nc(SCc2ccccc2)c2ncn(C3CCCC3)c2n1` showed a growth of 110%. In the case of `Cc1ccc2c(c1)n([O-])c1cc(Cl)ccc1[n+]2=O`, the growth is reported as 104%.
